# Measured values as given in ChEMBL document CHEMBL2218924, “A broad activity screen in support of a chemogenomic map for kinase signalling research and drug discovery” (Biochem J, 2013).
# Columns and labels:
# [1] = target: Serine/threonine-protein kinase WNK2 (Homo sapiens) (UniProt Q9Y3S1); conditions: at 10 µM
# [2] = target: Serine/threonine-protein kinase WNK3 (Homo sapiens) (UniProt Q9BYP7); conditions: at 1 µM
# [3] = target: Serine/threonine-protein kinase WNK3 (Homo sapiens) (UniProt Q9BYP7); conditions: at 10 µM
# [4] = target: Tyrosine-protein kinase Yes (Homo sapiens) (UniProt P07947); conditions: at 1 µM
# [5] = target: Tyrosine-protein kinase Yes (Homo sapiens) (UniProt P07947); conditions: at 10 µM
# [6] = target: Death-associated protein kinase 3 (Homo sapiens) (UniProt O43293); conditions: at 1 µM
# Chain of Death-associated protein kinase 3 (Homo sapiens) (O43293 whole entry, looked up): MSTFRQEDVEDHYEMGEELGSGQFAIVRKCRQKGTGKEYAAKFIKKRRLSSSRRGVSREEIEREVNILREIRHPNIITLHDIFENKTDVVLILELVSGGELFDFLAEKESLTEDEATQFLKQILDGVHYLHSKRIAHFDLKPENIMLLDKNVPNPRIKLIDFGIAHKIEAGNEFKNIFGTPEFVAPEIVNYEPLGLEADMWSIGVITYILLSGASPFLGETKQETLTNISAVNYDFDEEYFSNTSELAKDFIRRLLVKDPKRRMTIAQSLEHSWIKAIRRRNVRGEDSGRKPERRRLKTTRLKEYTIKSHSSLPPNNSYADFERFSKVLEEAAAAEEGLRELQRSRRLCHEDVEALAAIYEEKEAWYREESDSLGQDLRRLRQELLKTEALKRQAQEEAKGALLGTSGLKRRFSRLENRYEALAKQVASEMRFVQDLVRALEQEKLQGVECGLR
# [7] = target: RAF proto-oncogene serine/threonine-protein kinase (Homo sapiens) (UniProt P04049); conditions: at 1 µM
# Chain of RAF proto-oncogene serine/threonine-protein kinase (Homo sapiens) (P04049 whole entry): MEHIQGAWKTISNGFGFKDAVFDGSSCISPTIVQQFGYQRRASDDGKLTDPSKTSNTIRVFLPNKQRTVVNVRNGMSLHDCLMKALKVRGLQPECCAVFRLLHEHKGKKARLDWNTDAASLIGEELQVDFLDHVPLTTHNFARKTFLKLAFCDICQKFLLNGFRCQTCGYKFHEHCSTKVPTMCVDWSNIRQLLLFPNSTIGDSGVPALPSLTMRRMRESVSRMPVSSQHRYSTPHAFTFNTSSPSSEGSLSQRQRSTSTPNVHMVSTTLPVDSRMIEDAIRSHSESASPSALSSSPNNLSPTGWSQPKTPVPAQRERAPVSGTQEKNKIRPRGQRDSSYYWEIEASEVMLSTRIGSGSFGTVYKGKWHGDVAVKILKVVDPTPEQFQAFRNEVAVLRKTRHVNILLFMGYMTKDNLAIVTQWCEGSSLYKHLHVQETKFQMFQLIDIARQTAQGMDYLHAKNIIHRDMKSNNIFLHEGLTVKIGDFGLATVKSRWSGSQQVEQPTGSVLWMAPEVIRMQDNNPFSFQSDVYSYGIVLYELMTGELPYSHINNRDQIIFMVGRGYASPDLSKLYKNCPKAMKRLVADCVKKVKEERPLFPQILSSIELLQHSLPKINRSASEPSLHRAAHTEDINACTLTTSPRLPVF
# [8] = target: RAF proto-oncogene serine/threonine-protein kinase (Homo sapiens) (UniProt P04049); conditions: at 10 µM
# [9] = target: Mast/stem cell growth factor receptor Kit (Homo sapiens) (UniProt P10721); conditions: at 1 µM
# Chain of Mast/stem cell growth factor receptor Kit (Homo sapiens) (P10721 whole entry): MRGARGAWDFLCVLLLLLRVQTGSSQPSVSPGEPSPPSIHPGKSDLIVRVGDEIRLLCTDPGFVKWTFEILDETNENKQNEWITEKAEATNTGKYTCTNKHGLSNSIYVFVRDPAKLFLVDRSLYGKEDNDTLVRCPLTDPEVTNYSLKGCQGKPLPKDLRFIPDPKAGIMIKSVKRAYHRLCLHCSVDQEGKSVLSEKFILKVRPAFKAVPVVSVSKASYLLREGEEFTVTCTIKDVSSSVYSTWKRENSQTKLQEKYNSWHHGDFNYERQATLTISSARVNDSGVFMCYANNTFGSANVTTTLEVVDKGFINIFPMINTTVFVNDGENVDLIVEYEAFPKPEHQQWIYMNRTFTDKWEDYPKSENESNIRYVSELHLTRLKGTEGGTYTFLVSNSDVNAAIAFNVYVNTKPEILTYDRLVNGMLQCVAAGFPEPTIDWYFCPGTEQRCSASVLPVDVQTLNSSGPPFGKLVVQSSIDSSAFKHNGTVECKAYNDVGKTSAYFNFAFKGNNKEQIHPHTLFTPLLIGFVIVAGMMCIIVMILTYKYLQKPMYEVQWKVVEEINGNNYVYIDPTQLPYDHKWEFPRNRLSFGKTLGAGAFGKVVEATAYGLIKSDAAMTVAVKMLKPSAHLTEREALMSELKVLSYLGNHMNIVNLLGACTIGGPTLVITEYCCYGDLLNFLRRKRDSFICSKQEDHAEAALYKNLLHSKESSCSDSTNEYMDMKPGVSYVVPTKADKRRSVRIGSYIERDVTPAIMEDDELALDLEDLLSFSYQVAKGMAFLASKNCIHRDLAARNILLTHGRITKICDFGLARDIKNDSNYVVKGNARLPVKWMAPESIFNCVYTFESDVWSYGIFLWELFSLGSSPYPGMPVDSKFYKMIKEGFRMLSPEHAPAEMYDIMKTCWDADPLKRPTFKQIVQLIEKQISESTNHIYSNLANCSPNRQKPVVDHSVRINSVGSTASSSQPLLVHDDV
# [10] = target: Mast/stem cell growth factor receptor Kit (Homo sapiens) (UniProt P10721); conditions: at 10 µM
# [11] = target: Proto-oncogene tyrosine-protein kinase Src (Homo sapiens) (UniProt P12931); conditions: at 1 µM
# Chain of Proto-oncogene tyrosine-protein kinase Src (Homo sapiens) (P12931 2-536 limits assumed): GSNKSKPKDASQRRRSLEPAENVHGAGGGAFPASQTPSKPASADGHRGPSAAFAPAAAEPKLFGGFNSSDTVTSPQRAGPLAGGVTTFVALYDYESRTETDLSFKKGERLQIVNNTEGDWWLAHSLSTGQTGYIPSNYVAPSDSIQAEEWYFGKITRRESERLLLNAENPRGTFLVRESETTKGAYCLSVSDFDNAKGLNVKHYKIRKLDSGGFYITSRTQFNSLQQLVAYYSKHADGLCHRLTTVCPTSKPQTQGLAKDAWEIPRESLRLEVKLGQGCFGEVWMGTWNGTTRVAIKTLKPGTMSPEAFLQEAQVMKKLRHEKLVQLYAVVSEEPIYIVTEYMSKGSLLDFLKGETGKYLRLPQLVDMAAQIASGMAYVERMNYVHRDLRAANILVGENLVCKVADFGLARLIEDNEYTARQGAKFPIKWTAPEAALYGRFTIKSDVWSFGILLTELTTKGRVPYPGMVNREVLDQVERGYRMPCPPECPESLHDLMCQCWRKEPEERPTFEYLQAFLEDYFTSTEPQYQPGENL
# [12] = target: Proto-oncogene tyrosine-protein kinase Src (Homo sapiens) (UniProt P12931); conditions: at 10 µM
# [13] = target: Serine/threonine-protein kinase mTOR (Homo sapiens) (UniProt P42345); conditions: at 1 µM
# [14] = target: Serine/threonine-protein kinase mTOR (Homo sapiens) (UniProt P42345); conditions: at 10 µM
# [15] = target: Serine/threonine-protein kinase mTOR (Homo sapiens) (UniProt P42345); conditions: at 1 µM; remark: listed apart in the source
# [16] = target: Serine/threonine-protein kinase mTOR (Homo sapiens) (UniProt P42345); conditions: at 10 µM; remark: listed apart in the source
# [17] = target: T1, Tyrosine-protein kinase ZAP-70 (Homo sapiens) (UniProt P43403); conditions: at 1 µM
# T1 sequence (whole entry): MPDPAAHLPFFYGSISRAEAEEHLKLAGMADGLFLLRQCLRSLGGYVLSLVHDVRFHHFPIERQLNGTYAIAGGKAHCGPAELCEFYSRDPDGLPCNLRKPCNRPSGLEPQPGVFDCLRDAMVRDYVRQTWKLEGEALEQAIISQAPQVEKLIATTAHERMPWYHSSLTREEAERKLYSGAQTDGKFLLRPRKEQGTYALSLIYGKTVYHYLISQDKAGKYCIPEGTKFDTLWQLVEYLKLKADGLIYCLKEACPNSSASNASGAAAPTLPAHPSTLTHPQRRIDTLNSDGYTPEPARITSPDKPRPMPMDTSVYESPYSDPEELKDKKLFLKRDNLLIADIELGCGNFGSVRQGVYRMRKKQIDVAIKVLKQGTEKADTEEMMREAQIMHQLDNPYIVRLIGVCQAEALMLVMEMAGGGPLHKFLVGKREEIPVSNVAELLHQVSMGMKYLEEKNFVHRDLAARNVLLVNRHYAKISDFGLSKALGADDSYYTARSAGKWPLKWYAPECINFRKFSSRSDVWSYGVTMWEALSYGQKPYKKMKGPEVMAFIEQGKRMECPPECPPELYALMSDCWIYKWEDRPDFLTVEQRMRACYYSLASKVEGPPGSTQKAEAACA
# [18] = target: Death-associated protein kinase 3 (Homo sapiens) (UniProt O43293); conditions: at 10 µM
# Chain of Serine/threonine-protein kinase WNK2 (Homo sapiens) (Q9Y3S1 whole entry): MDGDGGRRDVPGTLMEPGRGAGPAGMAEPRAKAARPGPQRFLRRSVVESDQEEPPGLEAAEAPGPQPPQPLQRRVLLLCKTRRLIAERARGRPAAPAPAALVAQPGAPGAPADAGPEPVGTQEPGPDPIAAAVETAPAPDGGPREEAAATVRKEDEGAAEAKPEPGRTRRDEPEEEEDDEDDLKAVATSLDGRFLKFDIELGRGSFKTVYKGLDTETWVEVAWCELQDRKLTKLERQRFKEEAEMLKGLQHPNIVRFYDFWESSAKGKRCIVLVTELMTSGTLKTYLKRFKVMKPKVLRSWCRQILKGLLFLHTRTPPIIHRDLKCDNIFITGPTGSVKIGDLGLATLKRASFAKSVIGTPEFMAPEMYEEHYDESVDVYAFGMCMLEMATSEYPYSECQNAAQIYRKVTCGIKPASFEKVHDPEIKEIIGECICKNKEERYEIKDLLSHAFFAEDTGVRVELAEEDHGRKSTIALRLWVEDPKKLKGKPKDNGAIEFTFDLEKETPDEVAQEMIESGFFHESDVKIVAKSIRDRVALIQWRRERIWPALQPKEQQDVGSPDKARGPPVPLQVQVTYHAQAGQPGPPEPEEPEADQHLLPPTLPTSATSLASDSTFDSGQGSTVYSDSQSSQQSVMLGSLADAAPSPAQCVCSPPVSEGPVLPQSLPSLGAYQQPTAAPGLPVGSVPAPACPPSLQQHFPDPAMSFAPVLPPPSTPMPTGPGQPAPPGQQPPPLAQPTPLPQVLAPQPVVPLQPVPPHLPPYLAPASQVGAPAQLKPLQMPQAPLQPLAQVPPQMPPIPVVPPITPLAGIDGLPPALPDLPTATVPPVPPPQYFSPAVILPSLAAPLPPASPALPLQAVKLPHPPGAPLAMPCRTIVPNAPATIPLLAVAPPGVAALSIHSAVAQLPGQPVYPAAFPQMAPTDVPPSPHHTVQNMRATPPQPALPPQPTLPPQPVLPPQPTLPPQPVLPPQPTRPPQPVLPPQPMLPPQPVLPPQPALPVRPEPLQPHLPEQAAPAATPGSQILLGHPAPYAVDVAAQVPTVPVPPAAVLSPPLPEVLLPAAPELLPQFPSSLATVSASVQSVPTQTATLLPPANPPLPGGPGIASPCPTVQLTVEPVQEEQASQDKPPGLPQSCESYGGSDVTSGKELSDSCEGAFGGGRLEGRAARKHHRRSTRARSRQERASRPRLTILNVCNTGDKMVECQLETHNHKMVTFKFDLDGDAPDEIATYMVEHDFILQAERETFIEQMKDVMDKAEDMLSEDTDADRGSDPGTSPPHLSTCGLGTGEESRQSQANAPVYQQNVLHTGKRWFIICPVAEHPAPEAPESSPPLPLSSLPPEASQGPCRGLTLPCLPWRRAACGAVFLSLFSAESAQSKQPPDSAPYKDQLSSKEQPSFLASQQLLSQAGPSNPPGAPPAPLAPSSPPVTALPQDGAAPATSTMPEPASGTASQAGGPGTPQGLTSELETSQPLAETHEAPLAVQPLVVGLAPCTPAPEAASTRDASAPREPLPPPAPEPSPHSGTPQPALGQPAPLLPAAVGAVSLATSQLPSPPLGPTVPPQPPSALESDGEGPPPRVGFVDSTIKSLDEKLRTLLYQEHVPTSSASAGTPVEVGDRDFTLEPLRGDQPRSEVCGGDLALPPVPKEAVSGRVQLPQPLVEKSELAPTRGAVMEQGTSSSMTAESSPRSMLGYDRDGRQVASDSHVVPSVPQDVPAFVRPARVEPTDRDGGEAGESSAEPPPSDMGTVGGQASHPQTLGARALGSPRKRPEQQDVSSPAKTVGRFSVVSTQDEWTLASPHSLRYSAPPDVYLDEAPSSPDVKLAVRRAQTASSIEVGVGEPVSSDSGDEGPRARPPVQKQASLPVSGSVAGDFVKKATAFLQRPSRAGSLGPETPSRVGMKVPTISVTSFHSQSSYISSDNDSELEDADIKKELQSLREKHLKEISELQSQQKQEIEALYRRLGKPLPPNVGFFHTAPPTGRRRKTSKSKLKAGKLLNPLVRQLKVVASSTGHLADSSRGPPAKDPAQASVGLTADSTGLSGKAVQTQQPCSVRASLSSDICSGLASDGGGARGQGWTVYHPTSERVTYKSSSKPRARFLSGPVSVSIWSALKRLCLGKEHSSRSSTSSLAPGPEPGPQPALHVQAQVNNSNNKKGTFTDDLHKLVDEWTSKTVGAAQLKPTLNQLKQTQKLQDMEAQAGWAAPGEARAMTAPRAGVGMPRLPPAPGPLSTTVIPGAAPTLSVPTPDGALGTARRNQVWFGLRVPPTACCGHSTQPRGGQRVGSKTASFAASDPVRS
SMILES,residual activity [1] [%],residual activity [2],residual activity [3] [%],residual activity [4] [%],residual activity [5] [%],residual activity [6] [%],residual activity [7] [%],residual activity [8] [%],residual activity [9] [%],residual activity [10] [%],residual activity [11] [%],residual activity [12] [%],residual activity [13] [%],residual activity [14] [%],residual activity [15] [%],residual activity [16] [%],residual activity [17] [%],residual activity [18] [%]
CCCC(=O)Oc1ccc2[nH]c(C(=O)c3cc4ccccc4[nH]3)cc2c1,75,102% (inactive),85,104,90,89,82,93,107,89,81,94,100,95,99,79,,
O=C(c1ccccc1)c1ccc(N2CCOCC2)cc1O,94,112% (inactive),97,115,95,84,93,94,111,96,87,93,88,94,96,54,,
CC(C)(C)n1nc(Cc2cccc3ccccc23)c2c(N)ncnc21,66,95% (inactive),72,5,0,99,27,3,113,77,63,24,98,97,120,87,97,113
O=C(CCCc1ccc(-c2ccccc2F)cc1)Nc1ccc(O)cc1,88,94% (inactive),91,,,98,81,85,106,101,,,103,98,82,105,109,98
O=C(O)/C=C/c1cc(Br)c(Br)c(Br)c1Br,89,108% (inactive),94,,96,100,81,49,,103,,82,104,70,,,108,75
CC(C)[C@H](CO)Nc1nc(Nc2cc(N)cc(Cl)c2)c2ncn(C(C)C)c2n1,40,88% (inactive),37,5,0,95,59,17,99,89,28,2,98,83,,72,98,84
Cn1sc(=O)n(Cc2ccccc2)c1=O,88,99% (inactive),79,,,87,71,73,100,85,,92,,,,,98,97
CC(C)c1nn(-c2c(Cl)cccc2Cl)c2nc(Cc3ccc(OCCO)cc3)[nH]c(=O)c12,93,,97,,93,,79,76,,96,,87,97,90,85,86,104,129
N#C/C(=C1/Nc2ccccc2S1)c1ccnc(NCCc2cccnc2)n1,28,73% (inactive),39,113,48,,,,,,,,89,62,,,,76
COc1ccc2c(c1)c(C1=C(c3c[nH]c4ccccc34)C(=O)NC1=O)cn2CCCN(C)C,68,105% (inactive),77,75,20,61,81,,109,81,,,113,111,113,100,99,27
O=C1Nc2ccccc2/C1=C\c1c(Cl)[nH]c2ccccc12,61,,64,,,,85,41,,48,,,118,,,,,
CN(C)S(=O)(=O)c1ccc2c(c1)/C(=C/c1cc3c([nH]1)CCCC3)C(=O)N2,89,100% (inactive),89,12,6,94,91,91,29,28,31,35,,,,,114,100
